Measurements: PubChem BioAssay
Unmarked numbers belong to inactive results. The rule behind the calls is not given here.

The compounds below were run against Pantothenate synthetase (Mycobacterium tuberculosis (strain ATCC 25618 / H37Rv)) (UniProt P9WIL5) (assay: Recombinant Mtb pantothenate synthetase (PanC) inhibitors, coupled enzyme, confirmatory (AID 375;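 note: 0% = full reaction with vehicle and 100% = no enzyme background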)). Conditions: coupled enzyme assay; at 10 µM, stronger effect = higher value.
Sequence of Pantothenate synthetase (Mycobacterium tuberculosis (strain ATCC 25618 / H37Rv)) (P9WIL5 whole entry, looked up): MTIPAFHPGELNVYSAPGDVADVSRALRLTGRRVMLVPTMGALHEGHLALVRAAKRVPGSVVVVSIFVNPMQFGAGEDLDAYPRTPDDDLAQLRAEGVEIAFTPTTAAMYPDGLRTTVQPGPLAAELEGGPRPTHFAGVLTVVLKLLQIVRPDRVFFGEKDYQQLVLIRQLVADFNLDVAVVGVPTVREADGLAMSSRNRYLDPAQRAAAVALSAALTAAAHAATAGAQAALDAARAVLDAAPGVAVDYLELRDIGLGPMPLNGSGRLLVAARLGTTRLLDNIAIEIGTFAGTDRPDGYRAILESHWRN

| SMILES | inhibition [%] |
| --- | --- |
| O=C(O)c1ccc2c(c1)C(=O)N(c1ccc(Cl)cn1)C2=O | 8 |
| Cc1c(NC(=O)c2noc3c2CCc2ccccc2-3)c(=O)n(-c2ccccc2)n1C | 0 |
| CCOc1cccc(-c2nnc3n2N=C(c2cc(OC)ccc2OC)CS3)c1 | 8 |
| CCn1c(SCC(=O)Nc2ccc(C(C)=O)cc2)nc2ccccc21 | 3 |
| CC(C)(C)n1ncc2c(=O)n(CC(=O)NCCc3ccccc3)cnc21 | 4 |
| CON(C)c1nc(Oc2ccc(=O)[nH]n2)nc(N(C)C)n1 | 1 |
| Cc1cccc(NC(=O)CS(=O)(=O)c2cn(C)c3ccccc23)c1 | 0 |
| O=C1NC(c2cccnc2)C(C(=O)c2cccs2)C(O)(C(F)(F)F)N1 (stereo not given) | 6 |
| COc1cccc(-c2nnc3sc(-c4ccc(C)cc4)nn23)c1 | 0 |
| CC1(C)Cc2noc(N)c2C(C)(C)N1O | 0 |
| CC1(C)CC(=O)CC(C)(C)N1OC(=O)c1ccccn1 | 0 |
| COc1ccccc1C(=O)N1CCN=C1SCc1cccnc1 | 0 |
| CC1=C(C(=O)Nc2cccnc2)C(c2ccc(C(C)C)cc2)n2ncnc2N1 (stereo not given) | 1 |
| COCCn1c(=O)[nH]c2cc(C(=O)N3CCN(c4ccccc4OC)CC3)ccc2c1=O | 2 |
| COCCNC(=O)c1ccc2c(c1)nc(C)n2-c1cccc(F)c1 | 9 |
| CCOC(=O)C1=C(C)NC(C)=C(C(=O)OC)C1c1cccc([N+](=O)[O-])c1 (stereo not given) | 7 |
| COc1ccccc1C(=O)N1CCCC(c2nc(-c3cc(OC)c(OC)c(OC)c3)no2)C1 (stereo not given) | 0 |
| CC1CCCN(C(=O)c2cc3c(-c4ccc(Cl)cc4)nn(C)c3s2)C1 (stereo not given) | 4 |
| CC1(C)CC2CC(C)(CN2S(=O)(=O)c2ccc(N)cc2)C1 (stereo not given) | 0 |
| COc1cccc(-c2csc3nc[nH]c(=O)c23)c1 | 3 |

| SMILES | inhibition [%] |
| --- | --- |
| COc1cc2c(cc1OC)C(c1cc(OC)c(OC)c(OC)c1)NCC2 (stereo not given) | 0 |
| COc1cc2c(cc1OC)-c1nnc(-c3cccs3)n1C(C)(C)C2 | 0 |
| Cc1cccc(NC(=O)CCN2CCN(C/C=C/c3ccccc3)CC2)c1 | 0 |
| c1ccc(-c2cc3c(nn2)CCc2nonc2-3)cc1 | 0 |
| COc1ccc(OC)c(C(=O)COC(=O)c2cc(C)oc2C)c1 | 11 |
| Cc1ccc(C2c3sc(=O)[nH]c3SC3C(=O)NC(=O)C32)cc1 (stereo not given) | 0 |
| CCOC(=O)c1sc(NC(=O)CSc2n[nH]c(-c3ccccc3)n2)c(C#N)c1C | 11 |
| CCOC(=O)N1CCN(c2cc(=O)n(-c3cccc(Br)c3)c(=O)[nH]2)CC1 | 0 |
| Cn1c(CCNC(=O)c2ccco2)nc2cc(NC(=O)C3CCCCC3)ccc21 | 0 |
| COc1ccc(S(=O)(=O)N2CCC(C(=O)Nc3c(F)cccc3F)CC2)cc1 | 2 |
| Cc1cc(=O)c2n(Cc3ccccc3Cl)nc[n+]2[nH]1 | 5 |
| Cc1ccccc1C(=O)NC1CCN(Cc2nnnn2CCc2ccccc2)CC1 | 14 |
| CCC1(C)Cc2c(sc3nc(SCC(=O)O)[nH]c(=O)c23)CO1 (stereo not given) | 0 |
| COc1cccc(OC)c1C(=O)Nc1ccc(CN2CCCCC2)cc1 | 0 |
| CCOC(=O)Cc1nnc(NC(=O)c2ccccc2OCC)s1 | 0 |
| CCOc1ccc(-c2cc(CCCC(=O)N3CCN(c4ccc(OC)cc4)CC3)no2)cc1 | 0 |
| Cc1ccc(CS(=O)(=O)CCC(=O)NCC2CCCO2)cc1 (stereo not given) | 0 |
| Nc1ccc(S(=O)(=O)c2cccc(N)c2)cc1 | 8 |
| Nc1ncnc2nc(Sc3ccc(Cl)cc3)[nH]c12 | 0 |
| O=C(NCc1ccccc1)N1CCn2c(nc3ccccc32)C1 | 3 |
